ELG1 genotox – qHTS screen for small molecules that induce genotoxicity in human embryonic kidney (HEK293T) cells expressing luciferase-tagged ELG1 | HEK293T ELG1-luciferase reporter, luminescence, 16 h | Potency, µM (doses to about 46 µM), inactives show at the top dose activity change, positive = activation, hits mostly activators | actives 1.3% (n = 330,000) | AID 504466, 2011; note: % of control where 0% means no effect; nearly all actives have a fitted effect of over 60% in size
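Cells (2,000/well) expressing the ELG1-luciferase fusion are dosed by pin tool and kept 16 hr at 37 °C, 5% CO2. Signal comes from ONE-Glo luciferase reagent after 30 min at room temperature.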
KinaseGlo FLuc – Counterscreen for Luciferase (Kinase-Glo TM) Inhibition; Kinase-Glo luciferase, ATP luminescence, 8 min; Luciferin 4-monooxygenase (Photuris pensylvanica), Q27757; Potency, µM (series often up to 38.3 µM), without a hit: at the highest dose activity change, negative = inhibition, hits mostly inhibitors; actives 0.28% (n = 200,000); note: % is set by controls: 0 for no effect and ±100 for the full control effect; nearly all actives have a fitted effect of over 60% in size
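Substrate mix (final 50 mM imidazole pH 7.2, 50 mM KCl, 7 mM MgCl2, 10 uM ATP, 0.01% Tween 20, 0.05% BSA) plus pin-tool compound, then Kinase-Glo detection mix; 8 min ambient, luminescence read.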
NPC1 prom act – qHTS Assay for NPC1 Promoter Activators | Huh7 NPC1 promoter luciferase reporter, 24 h | Potency, µM (highest dose often 9.22 µM), without a hit: top-dose activation, most hits filed as activators | actives 2.4% (n = 320,000) | AID 485313, 2010; note: % of control where 0% means no effect; nearly all actives have a fitted effect of over 60% in size
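Huh7 reporter cells (NPC1 promoter driving luciferase) are dosed with compound for 24 h at 37 °C, 5% CO2; luciferase detection reagent is then added and luminescence measured after 10 min at ambient temperature.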
FLuc modulator – qHTS profiling assay for firefly luciferase inhibitor/activator using purifed enzyme and Km concentrations of substrates (counterscreen for miR-21 project); purified FLuc, Km substrates, luminescence inhibition; Potency, µM (series often up to 57.5 µM), without a hit: top-dose activity change, negative = inhibition, most hits filed as inhibitors; actives 6.9% (n = 360,000);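 note: plate controls were vehicle for no effect and reference inhibitor for full effect; nearly all actives have a fitted effect of over 55% in size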
Target sequence (P08659 whole entry, looked up): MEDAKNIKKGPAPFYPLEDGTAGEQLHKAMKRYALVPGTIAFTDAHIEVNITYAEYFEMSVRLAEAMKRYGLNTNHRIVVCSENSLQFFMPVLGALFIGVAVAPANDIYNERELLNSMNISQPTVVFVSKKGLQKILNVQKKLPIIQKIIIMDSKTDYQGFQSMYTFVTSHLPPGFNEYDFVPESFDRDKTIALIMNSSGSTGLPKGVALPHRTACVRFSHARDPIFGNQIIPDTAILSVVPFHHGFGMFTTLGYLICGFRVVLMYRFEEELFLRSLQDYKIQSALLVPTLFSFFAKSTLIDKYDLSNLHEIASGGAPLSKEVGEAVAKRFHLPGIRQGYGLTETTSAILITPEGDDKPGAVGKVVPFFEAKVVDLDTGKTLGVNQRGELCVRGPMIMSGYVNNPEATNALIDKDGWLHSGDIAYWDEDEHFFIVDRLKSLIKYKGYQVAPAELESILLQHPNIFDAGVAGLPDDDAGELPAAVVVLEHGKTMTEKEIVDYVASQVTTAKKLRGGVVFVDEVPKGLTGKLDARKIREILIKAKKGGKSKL
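Purified P. pyralis luciferase, 10 nM final, with Km-level 10 uM D-luciferin and 10 uM ATP in 50 mM Tris acetate pH 7.5, 10 mM Mg acetate, 0.01% Tween-20, 0.05% BSA; 6-point qHTS titration about 60 µM downward; luminescence read.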
Rab9 promoter act – qHTS Assay for Rab9 Promoter Activators. Huh7 Rab9 promoter-luciferase reporter, luminescence, 24 h. actives 2.8% (n = 320,000). Potency, µM (titrated, usually from 9.22 µM), for the others: top-dose activation, negative = inhibition, hits mostly activators; note: % of control where 0% means no effect; nearly all actives have a fitted effect of over 60% in size
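Quantitative HTS format; Huh7 Rab9-luciferase reporter cells (1500/well) receive compound 2 h post-plating, incubate 24 h at 37 °C, then get luciferase reagent for 10 min before luminescence reading.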
SMN2 splice enh – qHTS Assay for Enhancers of SMN2 Splice Variant Expression. HEK293 SMN2-luciferase splicing reporter, luminescence, 30-36 h. Potency, µM (highest dose often 46.1 µM), without a hit: at the top dose activity change, positive = activation, usual class: activators. actives 2.8% (n = 210,000); note: % of control where 0% means no effect; nearly all actives have a fitted effect of over 55% in size
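qHTS luciferase splicing reporter: luminescence rises when SMN2 exon 7 is included in transfected HEK293 cells. Compound exposure lasted 30-36 h at 37C, with 4.5 mM final sodium butyrate as control, followed by a ONE-Glo read.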
* hit, by the source's call; ? = inconclusive; . = no result given; [ ] = remark or other dose. Rows were chosen to be rich in hits. Some 7.4% of all compounds tested hit in one or more screens of this group. Calls come from the whole dose curve; as a rule, active = well fitted curve in the direction sought with a large enough effect; inconclusive = small, poorly fitted or top-dose-only effect, or another doubt; inactive = no such curve, though single readings can be large; an effect the other way counts as inactive or inconclusive. Potency is the fitted concentration of half-maximal effect.

SMILES	ELG1 genotox	KinaseGlo FLuc	NPC1 prom act	FLuc modulator	Rab9 promoter act	SMN2 splice enh
COC(=O)c1sccc1NC(=O)c1ccncc1	7%	-2%	5%	-1%	2%	-7%
COc1ccc(OCC(=O)Nc2ccccc2O)cc1	9.2µM*	-18%	25%	21µM*	?	-7%
Cc1ccc(CNC(=O)CCC(=O)c2cccs2)cc1	0%	-3%	-1%	-20%	1%	-20%
CS(=O)(=O)c1ccc(C(=O)Nc2ccc(-c3nc4ccccc4[nH]3)cc2)cc1	10%	.	?	2%	2.5µM*	.
O=C(c1cc(-c2cccs2)nc2ccccc12)N1CCN(c2ccccc2O)CC1	-10%	6%	5%	21µM*	18%	-66%
CC1=C(C(=O)Nc2ccccc2)C(c2ccc(Br)cc2)n2nc(CCCO)nc2N1 (configuration not stated)	.	.	.	1%	.	-3%
CCCNC(=O)COC(=O)c1cc(-c2ccc(OC)cc2)nc2ccccc12	6%	-2%	11%	?	17%	3%
Cc1nn(-c2ccccc2)c(N)c1N=O	7%	.	-4%	5%	-3%	.
CC(=O)N1CCc2c(sc3c2c(=O)n(-c2ccc(C)cc2)c(=O)n3Cc2c(F)cccc2Cl)C1	.	.	.	-7%	.	-2%
COc1ccc(Cl)cc1C(=O)Nc1ccc2c(c1)OCO2	?	-11%	?	24µM*	?	15%
Cc1cccc2cc3c(N)c(C#N)sc3nc12	1%	10%	-1%	?	-3%	-6%
CCOC(=O)c1c(N)sc(C)c1-c1ccccc1	.	-2%[39.9 µM]	.	.	.	.
CCCCN=C(C)c1c(O)c2ccccc2oc1=O	?	1%	?	19µM*	4µM*	?
Oc1ccc(N=Nc2ccc(Br)cc2)c(O)c1	?	.	?	4.8µM*	?	.
CCc1ccc(C(=O)Nc2ccc3nc(C)ccc3c2)cc1	?	.	3.5µM*	5.4µM*	2.8µM*	.
CCN(CC)c1ccc(NC(=O)c2ccc3c(c2)OCO3)cc1	?	.	?	6.7µM*	2.2µM*	.
O=C(Nc1ccccc1)Nc1ccccc1Br	?	-17%	?	24µM*	4µM*	24%
COc1ccc(OC)c(NC(=O)CCCc2nnc3n(C(C)C)c(=O)c4sccc4n23)c1	.	.	.	-1%	.	.
CCN(C(=O)Cn1c(C(=O)OC)cc2sccc21)c1cccc(C)c1	.	.	.	-2%	.	-7%
COC(=O)c1ccc(COC(=O)c2ccccc2OC)cc1	1%	-2%	12%	19µM*	25%	10%
Cc1cc(-c2ccccc2)n(-c2ccccc2)n1	?	.	?	15µM*	?	.
Cc1cnc(C(=O)Nc2ccc(C(C)C)cc2)cn1	?	-2%	3.5µM*	8.5µM*	1.3µM*	10µM*
CC(C)(C)c1ccc(-c2nnc(SCCN3C(=O)c4ccccc4C3=O)o2)cc1	-3%	1%	0%	15µM*	-2%	9%
CCCOc1cccc(-c2nc3ccccc3c(=O)o2)c1	?	-1%	8%	8.5µM*	26%	.
CCOc1ccc(C(=O)CSc2nc3cc(C(=O)NC4CCCC4)ccc3c(=O)n2CC2CCCO2)cc1 (configuration not stated)	.	.	.	-1%	.	.
SMILES	ELG1 genotox	KinaseGlo FLuc	NPC1 prom act	FLuc modulator	Rab9 promoter act	SMN2 splice enh
Cc1cc(N/C=C/C(=O)c2ccc(Br)cc2)no1	?	-3%	?	?	?	?
COc1ccc(C(=O)Nc2cccc(C(=O)NCc3ccco3)c2)cc1	2%	-8%	18%	12µM*	17%	.
Cc1cc(C)cc(C(=O)Nc2cc3c4c(c2)CC(=O)N4CCC3)c1	3%	.	-6%	7%	-4%	.
Cc1nc(N)nc2ccccc12	.	-7%[7.66 µM]	.	.	.	2%[9.22 µM]
Cc1ccccc1C=O	2%	.	-1%	0%	-1%	0%
O=C(c1cccnc1)N1CCN(c2ccc(Cl)cc2)CC1	-1%	-1%	1%	-1%	1%	0%
Cc1c(NC(=S)NC(=O)c2cc3ccccc3o2)cccc1C(=O)O	-2%	.	4µM*	?	1.8µM*	.
CN1CCN(C(=O)C(=O)Nc2c3c(nn2-c2cccc(Cl)c2)CSC3)CC1	.	.	.	1%	.	.
COc1cc(OC)cc(N2C(=O)N(Cc3ccc(C(C)(C)C)cc3)c3ccccc3S2(=O)=O)c1	.	.	.	-3%	.	.
COC(=O)c1cc(C(=O)c2cc(F)ccc2O)cn2c(=O)c3c(C)c(C)sc3nc12	-5%	.	-2%	?	-1%	.
COc1cccc(NC(=O)c2ccc3nc(Cc4ccccc4)oc3c2)c1	.	.	.	-17%	.	.
Cc1cc(O)c(C=Nc2cccc(Cl)c2)c(=O)o1	2%	3%	-2%	-3%	-1%	-3%
O=C(Nc1cccc(Cl)c1)c1c(NC(=O)C(F)(F)F)sc2c1CCCC2	.	.	.	17µM*	.	-22%
Cc1nn(-c2ccc(Cl)cc2)c2nc(-c3cccnc3)cc(C(F)(F)F)c12	.	.	.	-5%	.	5%
CCN(CC)S(=O)(=O)c1ccc2c(c1)nc(CN(C)C(=O)Nc1ccc(C)c(Cl)c1)n2C	.	.	.	-13%	.	.
COc1cc(SC)ccc1C(=O)NNC(=O)c1cc(C)oc1C	?	.	3.2µM*	1.9µM*	1.3µM*	.
CCC(=O)Oc1ccc(-c2cnc3ccccc3n2)cc1	?	-14%	?	0.3µM*	?	?
C[C@H](CCC(=O)NCC(=O)O)C1CC[C@H]2[C@H]3C(C[C@H](O)[C@]12C)[C@@]1(C)CC[C@@H](O)C[C@H]1C[C@H]3O (some centres not stated)	.	.	.	.	.	7%
CCCN(Cc1cccs1)C(=O)Nc1ccc(F)c(Cl)c1	.	.	.	0%	.	.
CCCOc1cccc(C2c3c(oc4ccc(F)cc4c3=O)C(=O)N2c2nc(C)c(C(C)=O)s2)c1 (configuration not stated)	.	.	.	0%	.	-4%
CC(c1ccco1)N(C(=O)c1ccccc1NS(=O)(=O)c1ccc(Cl)cc1)c1ccccn1 (configuration not stated)	-1%	1%	3%	-1%	1%	2%
Cc1ccc(N2CC(NC(=O)c3ccc(S(=O)(=O)N(C)C)cc3)CC2=O)cc1C (configuration not stated)	.	.	.	-5%	.	.
